Source: PubChem BioAssay AID1159580 (chemical genetic matrix, 2015)
In all, about 5,500 compounds went through this assay and about 2,000 (36%) were called active. About 18% were inconclusive and are not listed. Cut-off read from the data, not from the text of the source: active = normalized growth mostly below about 0.91 (no sharp cut-off); inconclusive = no clear call, values can overlap the other calls; inactive = mostly above about 0.92. The list shows a part of the results.

Experiment: chemical genetic growth profiling, strain panel (AID 1159580);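 note: tested at 20 µM; growth read once vehicle control cultures reached saturation at 30 °C; 1 = growth at the plate median or of vehicle wells; lower values mean less growth of the strain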
Details: growth OD

Measured: normalized growth

COc1cc(OC)c2ccc(=O)oc2c1
inactive: S. cerevisiae deletion strains, locus YJR075W, strain HOC1, stronger effect = lower value 1.01 | S. cerevisiae deletion strains, locus YKL009W, strain mrt4, stronger effect = lower value 0.966 | S. cerevisiae deletion strains, locus YKL068W, stronger effect = lower value 1.01 | S. cerevisiae deletion strains, locus YKL085W, strain MDH1 (second series), stronger effect = lower value 1.01 | S. cerevisiae deletion strains, locus YKL085W, strain MDH1, stronger effect = lower value 1.01 | S. cerevisiae deletion strains, locus YKL160W, strain elf1, stronger effect = lower value 0.977 | S. cerevisiae deletion strains, locus YKL190W, strain CNB1, stronger effect = lower value 1.01 | S. cerevisiae deletion strains, locus YKR001C, strain vps1, stronger effect = lower value 0.945 | S. cerevisiae deletion strains, locus YKR026C, strain gcn3, stronger effect = lower value 0.962 | S. cerevisiae deletion strains, locus YKR091W, strain srl3, stronger effect = lower value 0.99 | S. cerevisiae deletion strains, locus YLL001W, strain dnm1, stronger effect = lower value 0.94 | S. cerevisiae deletion strains, locus YLL026W, stronger effect = lower value 0.973 | S. cerevisiae deletion strains, locus YLL041C, strain sdh2, stronger effect = lower value 0.979 | S. cerevisiae deletion strains, locus YLR027C, strain aat2, stronger effect = lower value 0.977 | S. cerevisiae deletion strains, locus YLR039C, strain RIC1, stronger effect = lower value 0.974 | S. cerevisiae deletion strains, locus YLR058C, strain SHM2, stronger effect = lower value 1.01 | S. cerevisiae deletion strains, locus YLR102C, strain apc9, stronger effect = lower value 1.01 | S. cerevisiae deletion strains, locus YLR113W, strain HOG1, stronger effect = lower value 1.02 | S. cerevisiae deletion strains, locus YLR221C, strain rsa3, stronger effect = lower value 0.97 | S. cerevisiae deletion strains, locus YLR258W, strain gsy2, stronger effect = lower value 0.952 | S. cerevisiae deletion strains, locus YLR262C, strain YPT6 (second series), stronger effect = lower value 0.97 | S. cerevisiae deletion strains, locus YLR262C, strain YPT6, stronger effect = lower value 0.992 | S. cerevisiae deletion strains, locus YLR268W, strain sec22, stronger effect = lower value 1.01 | S. cerevisiae deletion strains, locus YLR320W, strain mms22, stronger effect = lower value 0.897 | S. cerevisiae deletion strains, locus YLR330W, strain CHS5, stronger effect = lower value 1 | S. cerevisiae deletion strains, locus YLR342W, strain FKS1 (second series), stronger effect = lower value 1.03 | S. cerevisiae deletion strains, locus YLR342W, strain FKS1, stronger effect = lower value 0.976 | S. cerevisiae deletion strains, locus YLR357W, strain rsc2, stronger effect = lower value 1.05 | S. cerevisiae deletion strains, locus YLR370C, strain arc18, stronger effect = lower value 0.981 | S. cerevisiae deletion strains, locus YLR371W, strain rom2, stronger effect = lower value 1.01 | S. cerevisiae deletion strains, locus YLR384C, strain iki3, stronger effect = lower value 0.975 | S. cerevisiae deletion strains, locus YLR418C, strain cdc73, stronger effect = lower value 1.01 | S. cerevisiae deletion strains, locus YML016C, strain PPZ1, stronger effect = lower value 1 | S. cerevisiae deletion strains, locus YML032C, strain rad52, stronger effect = lower value 0.982 | S. cerevisiae deletion strains, locus YML120C, strain ndi1, stronger effect = lower value 0.954 | S. cerevisiae deletion strains, locus YML124C, strain tub3, stronger effect = lower value 1.01 | S. cerevisiae deletion strains, locus YMR058W, strain fet3, stronger effect = lower value 0.957 | S. cerevisiae deletion strains, locus YMR078C, strain ctf18, stronger effect = lower value 0.996 | S. cerevisiae deletion strains, locus YMR125W, strain sto1, stronger effect = lower value 0.993 | S. cerevisiae deletion strains, locus YMR129W, stronger effect = lower value 0.988 | S. cerevisiae deletion strains, locus YMR205C, strain PFK2, stronger effect = lower value 0.97 | S. cerevisiae deletion strains, locus YMR223W, strain ubp8, stronger effect = lower value 0.976 | S. cerevisiae deletion strains, locus YMR231W, strain pep5, stronger effect = lower value 0.965 | S. cerevisiae deletion strains, locus YMR263W, strain SAP30, stronger effect = lower value 0.992 | S. cerevisiae deletion strains, locus YMR307W, strain GAS1, stronger effect = lower value 1.02 | S. cerevisiae deletion strains, locus YNL067W, strain RPL9B, stronger effect = lower value 0.989 | S. cerevisiae deletion strains, locus YNL071W, strain lat1, stronger effect = lower value 0.953 | S. cerevisiae deletion strains, locus YNL128W, strain TEP1, stronger effect = lower value 1.01 | S. cerevisiae deletion strains, locus YNL153C, strain GIM3, stronger effect = lower value 1.01 | S. cerevisiae deletion strains, locus YNL183C, strain NPR1, stronger effect = lower value 0.946 | S. cerevisiae deletion strains, locus YNL209W, strain ssb2, stronger effect = lower value 0.98 | S. cerevisiae deletion strains, locus YNL233W, strain BNI4, stronger effect = lower value 1 | S. cerevisiae deletion strains, locus YNL250W, strain rad50, stronger effect = lower value 0.992 | S. cerevisiae deletion strains, locus YNL271C, strain bni1, stronger effect = lower value 0.99 | S. cerevisiae deletion strains, locus YNL298W, strain CLA4, stronger effect = lower value 0.973 | S. cerevisiae deletion strains, locus YNL307C, strain MCK1, stronger effect = lower value 0.988 | S. cerevisiae deletion strains, locus YNL322C, strain KRE1 (second series), stronger effect = lower value 0.992 | S. cerevisiae deletion strains, locus YNL322C, strain KRE1, stronger effect = lower value 1 | S. cerevisiae deletion strains, locus YNR049C, strain mso1, stronger effect = lower value 0.982 | S. cerevisiae deletion strains, locus YNR052C, strain pop2, stronger effect = lower value 0.989 | S. cerevisiae deletion strains, locus YOL006C, strain TOP1, stronger effect = lower value 0.921 | S. cerevisiae deletion strains, locus YOL012C, strain htz1 1.64 | S. cerevisiae deletion strains, locus YOL147C, strain pex11, stronger effect = lower value 1 | S. cerevisiae deletion strains, locus YOR001W, strain rrp6, stronger effect = lower value 0.963 | S. cerevisiae deletion strains, locus YOR061W, strain CKA2, stronger effect = lower value 1 | S. cerevisiae deletion strains, locus YOR069W, strain VPS5, stronger effect = lower value 1.01 | S. cerevisiae deletion strains, locus YOR070C, strain gyp1, stronger effect = lower value 0.964 | S. cerevisiae deletion strains, locus YOR080W, strain dia2, stronger effect = lower value 0.969 | S. cerevisiae deletion strains, locus YOR083W, strain WHI5, stronger effect = lower value 0.968 | S. cerevisiae deletion strains, locus YOR106W, strain vam3, stronger effect = lower value 0.95 | S. cerevisiae deletion strains, locus YOR136W, strain idh2, stronger effect = lower value 1.01 | S. cerevisiae deletion strains, locus YOR144C, strain elg1, stronger effect = lower value 1.01 | S. cerevisiae deletion strains, locus YOR184W, strain ser1, stronger effect = lower value 0.949 | S. cerevisiae deletion strains, locus YOR231W, strain MKK1, stronger effect = lower value 0.991 | S. cerevisiae deletion strains, locus YOR265W, strain rbl2, stronger effect = lower value 0.977 | S. cerevisiae deletion strains, locus YOR270C, strain vph1, stronger effect = lower value 0.814 | S. cerevisiae deletion strains, locus YOR290C, strain snf2, stronger effect = lower value 0.936 | S. cerevisiae deletion strains, locus YOR316C, strain cot1, stronger effect = lower value 0.998 | S. cerevisiae deletion strains, locus YPL051W, strain arl3, stronger effect = lower value 0.968 | S. cerevisiae deletion strains, locus YPL055C, strain LGE1, stronger effect = lower value 0.971 | S. cerevisiae deletion strains, locus YPL078C, strain atp4, stronger effect = lower value 0.957 | S. cerevisiae deletion strains, locus YPL106C, strain sse1, stronger effect = lower value 0.926 | S. cerevisiae deletion strains, locus YPL240C, strain hsp82, stronger effect = lower value 0.985 | S. cerevisiae deletion strains, locus YPL241C, strain CIN2, stronger effect = lower value 1 | S. cerevisiae deletion strains, locus YPL256C, strain CLN2, stronger effect = lower value 1.05 | S. cerevisiae deletion strains, locus YPR119W, strain clb2, stronger effect = lower value 1 | S. cerevisiae deletion strains, locus YPR141C, strain kar3, stronger effect = lower value 1 | S. cerevisiae deletion strains, locus YPR163C, strain tif3, stronger effect = lower value 1.01 | S. cerevisiae deletion strains, locus YPR167C, strain met16, stronger effect = lower value 0.995 | S. cerevisiae deletion strains, strain wtn01, stronger effect = lower value 1 | S. cerevisiae strains, strain wild type, stronger effect = lower value 1.01
active: S. cerevisiae deletion strains, locus YNL248C, strain rpa49, stronger effect = lower value 0.872
